PubChem BioAssay AID588324 (National Center for Advancing Translational Sciences (NCATS), 2011)
Records with an inconclusive call do not appear. Active and inactive are the calls of the source. The call rests on the fitted dose curve; in most records, active means well fitted inhibition curve with a large enough effect; inconclusive means small, poorly fitted or top-dose-only effect; inactive means flat fitted curve, though single readings scatter.

Test system: Trypanosoma cruzi 6-phosphofructokinase
Assay: Confirmatory Assay to Find Inhibitors of T. brucei phosphofructokinase: Counter Screen against T cruzi PFK
Conditions: ADP-Glo luminescence, 45 min; series mostly up to 57.5 µM; activity, negative = inhibition: at the top concentration
Excerpt: Various species of the protozoan family Trypanosomatidae are responsible for a range of serious human diseases in tropical and subtropical areas of the world. […] Many of the disorders caused by trypanosomatids are fatal if left untreated, but most currently used drugs are inefficient and toxic. […] Oxidative metabolism involving the mitochondrial tricarboxylic acid cycle and oxidative phosphorylation are repressed in these parasites, and recent RNA interference (RNAi) experiments have shown that even partial depletion of certain individual glycolytic enzymes can lead to the death of cultured parasites. One such glycolytic enzyme, phosphofructokinase (PFK), catalyzes the formation of fructose-1,6-bisphosphate (F1,6BP) and ADP from fructose-6-phosphate (F6P) and ATP, and in many metabolic circumstances makes an important contribution to the control of flux through the glycolytic pathway. As a specific glycolytic target, PFK is particularly attractive as it catalyzes the first irreversible step in glycolysis, and structural and kinetic studies have shown very substantial and essential differences from corresponding host enzymes, allowing for the discovery of parasite-selective inhibitors. Confirmed qHTS active compounds were tested against T cruzi PFK. A luminescent biochemical assay was performed that used luciferase-based nucleotide detection (ADP-Glo, Promega) to examine the effect of identified actives against another trypanosomal isoform of PFK, namely Trypansoma cruzi, for target specificity. The assay is identical in concept to the T. brucei PFK qHTS assay, but instead uses the T. cruzi isoform of PFK (expressed and purified by U. of Edinburgh). NIH Molecular Libraries Probe Production Network [MLPCN] NIH Chemical Genomics Center [NCGC] Grant: 1 R03 MH092153-01 PI Name: Malcolm Walkinshaw, University of Edinburgh
Substrate buffer was dispensed into white, solid 1536-well plates at 3 uL/well in 0.1M triethanolamine (TEA) buffer, pH 8.0, containing final concentrations of 5 mM MgCl2, 0.01% Tween20, 0.6mM fructose-6-phosphate (F6P) and 0.1mM ATP. Then, 23nl of compounds or DMSO were delivered to each well using a pin tool. One uL of T. cruzi PFK (0.1M TEA, 0.01% Tween20, 0.1% bovine serum albumin (BSA) and […] PFK, final concentrations) was then dispensed, and plates were incubated at room temperature for 45 min. The luminescent detection reagent, ADP-Glo (Promega), was then added in two steps: the first reagent, ADP-Glo (which converts remaining uncatalyzed ATP), was added at 2.5uL/well and incubated for ten minutes at room temperature, and the second component, Kinase Detection reagent (which converts ADP to ATP as a substrate for luciferase-based luminescence), was added immediately after at 5uL/well, followed by one final ten minute room temperature incubation. The plates were measured on a ViewLux plate reader for luminescent signal using a clear filter with a one second exposure. The %Activity was determined from the corrected luminescence values. 1x (1.25nM) and 0x PFK enzyme controls (untreated) were included to normalize %Activity of identified inhibitors; 0x enzyme values corresponded to 100%Activity (full inhibition), while 1x PFK enzyme values were used to normalize 0% Activity (no inhibition).

Row | Structure (SMILES) | Potency | activity, negative = inhibition
1 | Cc1cc(NS(=O)(=O)c2ccc(NCCc3ccc(Cl)c(Cl)c3)cc2)no1 | 16.3 µM (active) | 
2 | COc1ccc(CC(=O)Nc2ccc(S(=O)(=O)Nc3cc(C)on3)cc2)cc1OC |  | -4.76% (inactive)
3 | Cc1cc(NS(=O)(=O)CCNC(=O)Cc2ccc(Cl)c(Cl)c2)no1 | 16.3 µM (active) | 
4 | O=C(Cc1ccc(Cl)c(Cl)c1)Nc1ccc(S(=O)(=O)Nc2ccc(C(=O)O)cc2)cc1 | 0.291 µM (active) | 
5 | Cc1cc(NC(=O)c2ccc(NC(=O)Cc3ccc(Cl)c(Cl)c3)cc2)no1 |  | -18.9% (inactive)
6 | Cc1cc(NS(=O)(=O)c2ccc(NC(=O)Cc3ccc(Cl)cc3Cl)cc2)no1 | 14.6 µM (active) | 
7 | Cc1cc(NS(=O)(=O)c2ccc(NC(=O)Cc3ccc(Cl)c(C(F)(F)F)c3)cc2)no1 | 0.919 µM (active) | 
8 | Cc1cc(NS(=O)(=O)c2ccc(N(C)C(=O)Cc3ccc(Cl)c(Cl)c3)cc2)no1 | 1.3 µM (active) | 
9 | Cc1cc(NS(=O)(=O)c2cccc(NC(=O)Cc3ccc(Cl)c(Cl)c3)c2)no1 | 16.3 µM (active) | 
10 | Cc1cc(NS(=O)(=O)Cc2ccc(NC(=O)Cc3ccc(Cl)c(Cl)c3)cc2)no1 | 3.26 µM (active) | 
11 | Cc1cc(NS(=O)(=O)c2ccc(NS(=O)(=O)Cc3ccc(Cl)c(Cl)c3)cc2)no1 |  | -20.8% (inactive)
12 | O=C(Cc1ccc(Cl)c(Cl)c1)Nc1ccc(S(=O)(=O)Nc2cncnc2)cc1 | 0.73 µM (active) | 
13 | Cc1cc(NS(=O)(=O)c2ccc(NC(=O)CCc3ccc(Cl)c(Cl)c3)cc2)no1 | 6.51 µM (active) | 
14 | Cc1cc(NS(=O)(=O)c2ccc(NC(=O)Cc3ccc(Cl)c(Cl)c3)cc2)n(C)n1 | 1.16 µM (active) | 
15 | Cc1cc(N[S+](=O)([O-])c2ccc3cc(NC(=O)Cc4ccc(Cl)c(Cl)c4)ccc3c2)no1 | 4.61 µM (active) | 
16 | Cc1cc(NS(=O)(=O)c2ccc(NC(=O)Cc3ccc(Cl)c(F)c3)cc2)no1 | 0.651 µM (active) | 
17 | CN(C)c1cccc(NS(=O)(=O)c2ccc(NC(=O)Cc3ccc(Cl)c(Cl)c3)cc2)c1 | 11.6 µM (active) | 
18 | Cc1cc(NS(=O)(=O)c2ccc(NC(=O)Cc3ccc(C)c(C)c3)cc2)no1 | 6.51 µM (active) | 

Row | Structure (SMILES) | Potency | activity, negative = inhibition
19 | O=C(Cc1ccc(Cl)c(Cl)c1)Nc1ccc(S(=O)(=O)Nc2ccon2)cc1 | 0.13 µM (active) | 
20 | Cc1cc(NC(=O)c2csc(NC(=O)Cc3ccc(Cl)c(Cl)c3)n2)no1 |  | -18.8% (inactive)
21 | Cc1cc(NS(=O)(=O)c2ccc(NC(=O)Cc3ccc(C)c(F)c3)cc2)no1 | 4.61 µM (active) | 
22 | Cc1cc(NS(=O)(=O)c2ccc(NC(=O)Cc3ccc(Cl)c(Cl)c3)cc2)no1 | 0.231 µM (active) | 
23 | Cc1cc(NS(=O)(=O)c2ccc(NC(=O)Cc3ccc(Cl)c(Cl)c3)cc2)on1 | 0.231 µM (active) | 
24 | O=C(Cc1ccc(Cl)c(Cl)c1)Nc1ccc(S(=O)(=O)Nc2ccccc2)cc1 | 16.3 µM (active) | 
25 | O=C(Cc1ccc(Cl)c(Cl)c1)Nc1ccc(S(=O)(=O)Nc2cccc(O)c2)cc1 | 1.63 µM (active) | 
26 | Cc1cc(NS(=O)(=O)c2ccc(NC(=O)Cc3ccc4ccccc4c3)cc2)no1 | 1.83 µM (active) | 
27 | Cc1cc(N(C)S(=O)(=O)c2ccc(NC(=O)Cc3ccc(Cl)c(Cl)c3)cc2)no1 | 2.06 µM (active) | 
28 | Cc1cc(NS(=O)(=O)c2ccc(NC(=O)Cc3ccc(Cl)cc3)cc2)no1 | 1.46 µM (active) | 
29 | Cc1cc(N[S+](=O)([O-])c2ccc(NC(=O)Cc3ccc(Cl)nc3)cc2)no1 | 20.6 µM (active) | 
30 | O=C(Cc1ccc(Cl)c(Cl)c1)Nc1ccc(S(=O)(=O)Nc2cccc(C(=O)O)c2)cc1 | 0.58 µM (active) | 
31 | O=C(Cc1ccc(Cl)c(Cl)c1)Nc1ccc(S(=O)(=O)O)cc1 | 0.461 µM (active) | 
32 | Cc1cc(NS(=O)(=O)c2ccc(NC(=O)Cc3cccc(Cl)c3)cc2)no1 | 2.59 µM (active) | 
33 | O=C(Cc1ccc(Cl)c(Cl)c1)Nc1ccc(S(=O)(=O)Nc2ccn[nH]2)cc1 | 0.73 µM (active) | 
34 | CCOC(=O)c1cccc(NS(=O)(=O)c2ccc(NC(=O)Cc3ccc(Cl)c(Cl)c3)cc2)c1 |  | -18% (inactive)
35 | Cc1cc(NS(=O)(=O)c2ccc(C(=O)NCc3ccc(Cl)c(Cl)c3)cc2)no1 | 2.91 µM (active) | 
